40 compounds from PubChem BioAssay (Tox21) can be followed below.

Activity calls are given as the source filed them. The call rests on the fitted dose curve; in most records, active means well fitted curve in the direction sought with a large enough effect in the repeat runs; inconclusive means weak or mixed curves; inactive means flat fitted curve, though single readings scatter.

The assay can be described thus: qHTS assay to test for compound auto fluorescence at 460 nm (blue) in HEK293 cells (AID 720678). The settings on record: blue autofluorescence 405/460 nm; series mostly up to 91.3 µM. The source says: National Center for Advancing Translational Sciences [NCATS]
NIH Chemical Genomics Center [NCGC]
U.S. Environmental Protection Agency [EPA]
National Institutes of Environmental Health Sciences [NIEHS]
National Toxicology Program [NTP]
U.S. Food and Drug Administration [FDA]
Compound auto fluorescence often interferes with screening of the compound library against various biological targets and signaling pathways. Some of these compounds may have fluorophoric properties. Such properties may interfere with the assay outputs resulting in false positives and/or negatives. To decrease such complications and ensure the compound activities are relevant in terms of biological response, the Tox21 10K compound library was screened for auto fluorescence.
From the fluorophores used as reporter signals in our screening assays, the auto fluorescence equivalencies of compounds against three fluorophores have been evaluated: Triamterene, Fluorescein and Rose Bengal sodium for blue, green and red fluorescence, respectively. The fluorescence intensities were measured using Excitation/Emission wavelengths at 405/460nm, 485/535nm and 540/590nm for blue, green and red labels, respectively. This assay includes the blue fluorescence data.
Tox21 Assay Protocol Summary:
2,000 HEK293 cells in 5 uL of culture medium containing 10% dialyzed FBS per well were dispensed into black wall/clear bottom 1536-well plates using a Multidrop Combi Dispenser (Thermo Scientific). The assay plates were incubated for 4-5 hr at 37C to allow cell attachment to the well bottom, followed by the transfer of 23 nL compound or DMSO vehicle by a pintool work station (Kalypsys, San Diego, CA). After the assay plates were incubated overnight at 37C and 5% CO2, fluorescence intensities in the assay plates were measured by an Envision (PerkinElmer, Shelton, CT) plate reader using three labels for measuring blue, green and red fluorescence at […] 460, 535 and 590nm respectively.
Consider `N#CC(CCc1ccc(Cl)cc1)(Cn1cncn1)c1ccccc1` (stereo not given), for which the call was inactive. Take `CCOP(=S)(OCC)SCSc1ccc(Cl)cc1`: the compound was called inactive. As for `CC1CCC(=O)O1` (stereo not given), the entry is “inactive”; as for `Nc1c(Br)cc([N+](=O)[O-])cc1[N+](=O)[O-]`, “inactive”; as for `CCN(CC)C(C)C(=O)c1ccccc1` (stereo not given), “inactive”. As for `CCC1(c2ccccc2)C(=O)NC(=O)NC1=O`, the entry is “inactive”. Next, `CCCSP(=O)(OCC)Oc1ccc(Br)cc1Cl` (stereo not given): “inactive”; `c1cc[c]([Hg][c]2ccccc2)cc1`: “inactive”. Take `COc1cc(OC)nc(Oc2cccc(Oc3nc(OC)cc(OC)n3)c2C(=O)O)n1`: the compound was called inactive. `CC(C=O)Cc1ccc2c(c1)OCO2` (stereo not given): the result was inactive. Turning to `COc1ccc(C(=O)N2CCCC2=O)cc1`, the call was inactive. As for `CCCCCCI`, the entry is “inactive”. Take `Nc1ccccc1Cl`: the outcome was inactive. In the case of `CCSC(=O)N(CC)C1CCCCC1`, the compound was called inactive.

For the compound `Cc1nnc2n1-c1sc(CCC(=O)N3CCOCC3)cc1C(c1ccccc1Cl)=NC2`, the compound was called inactive. As for `O=C(Nc1ccccc1)N(Cc1ccc(Cl)cc1)C1CCCC1`, the entry is “inactive”; as for `N#CCBr`, “inactive”. As for `CCCSC(=O)Cl`, the entry is “inactive”; as for `NC1=NC(=O)C(c2ccccc2)O1` (stereo not given), “inactive”; as for `OC(Cn1cncn1)(c1ccc(F)cc1)c1ccccc1F` (stereo not given), “inactive”. On to `CCCCOC(=O)[C@@H](C)Oc1ccc(Oc2ccc(C#N)cc2F)cc1`, for which the compound was classed as inactive.

With `BrCCCCCCBr`, the call was inactive.

`c1cc2c(c(N3CCNCC3)c1)OCCO2`: the compound was classed as inactive. Next, `[Cl][Sn]([Cl])([Cl])[Cl]`: “inactive”; `Cc1ncsc1CCCl`: “inactive”. As for `O=C1OC(c2ccc(O)c(S(=O)(=O)O)c2)(c2ccc(O)c(S(=O)(=O)O)c2)c2c(Br)c(Br)c(Br)c(Br)c21`, the entry is “inactive”; as for `COC(=O)c1c(C(F)F)nc(C(F)(F)F)c(C2=NCCS2)c1CC(C)C`, “inactive”. Next, `COC(=O)C(c1ccccc1)C1CCCCN1` (stereo not given): “inactive”. Take `CC(=O)CCc1ccc2c(c1)OCO2`: the compound was classed as inactive. With `N#CC(Cl)(Cl)Cl`, the compound was classed as inactive.

For the compound `NC(=S)C(N)=S`, the compound was classed as inactive. As for `O=CNC(N1CCN(C(NC=O)C(Cl)(Cl)Cl)CC1)C(Cl)(Cl)Cl` (stereo not given), the entry is “inactive”.

In the case of `CC(=O)C(Cl)Cl`, the compound was called inactive. As for `CN(N=O)C(N)=O`, the outcome was inactive. Take `CCOC(=O)CP(=O)(OCC)OCC`: the compound was classed as inactive.

Regarding `CCOP(=S)(OCC)Oc1cc(-c2ccccc2)on1`, the result was inactive. Next, `COP(=S)(OC)Oc1ccc(S(N)(=O)=O)cc1`: “inactive”; `CC(C)CC#N`: “inactive”. Regarding `CCOC(=O)/C=C(C)/C=C/C[C@@H](C)CCCC(C)C`, the result was inactive. In the case of `CCC/C(=N\OCC)C1=C(O)CC(CC(C)SCC)CC1=O` (stereo not given), the compound was classed as inactive.
